# Data as given in PubChem BioAssay AID743060 (The Scripps Research Institute Molecular Screening Center, 2013).
# Experiment: T. brucei methionyl-tRNA synthetase enzyme inhibition – biochemical, radioactivity, round 1, late-stage follow-up (AID 743060)
# Conditions: purified enzyme, radiolabel aminoacylation, scintillation, 2 h; at 1 µM; stronger effect = higher value
row,SMILES,inhibition [%]
1,Cc1cc2cc(C(=O)N3CCCC(c4nc5ccccc5[nH]4)C3)ccc2o1 (stereo not given),20.3
2,O=C(NCCc1nc2ccccc2[nH]1)c1ccc(Cl)cc1Cl,61.9
3,CCN(CC)C(=O)C(=O)c1cn(CC(=O)Nc2ccccc2OC)c2ccccc12,-7.03
4,Clc1ccc(OCCSCc2nc3ccccc3[nH]2)cc1,-2.58
5,O=C(Cn1cc(C(=O)C2CC2)c2ccccc21)Nc1cccc(C(F)(F)F)c1,3.65
6,CCO[C@H]1OC(C(=O)NCc2nc3ccccc3[nH]2)=C[C@@H](c2ccc(Br)cc2)[C@@H]1CCCO,0.88
7,C[C@H](O)[C@@H]1C(=O)N2CCc3c([nH]c4ccccc34)[C@@H]2C[C@@H]1N(C)Cc1ccc2c(c1)OCO2,1.98
8,CCCCCCCCCC1NC(C(=O)O)Cc2c1[nH]c1ccccc21 (stereo not given),64.7
9,O=C(NCc1nc2ccccc2[nH]1)C1=C[C@H](c2ccc(Br)cc2)C[C@H](OCCCCO)O1,51.6
10,Cc1cccc2[nH]c(C3CCCN(C(=O)c4cccc5cccnc45)C3)nc12 (stereo not given),-3.03
11,O=C(NCc1nc2ccccc2[nH]1)C1=C[C@H](c2ccc3c(c2)OCO3)C[C@H](OCCCCO)O1,5.68
12,COc1ccccc1-n1c(SCC(=O)Nc2ccc(Cl)cc2)nc(O)c(Cc2ccccc2)c1=O,2.04
13,CCc1ccc2[nH]c3nc(SCC(=O)NCc4cccc(OC)c4)nnc3c2c1,4.75
14,Cn1c(CCNC(=O)c2ccc(Cl)cc2)nc2ccccc21,10.9
15,O=C(N/C(=C\c1cccnc1)c1nc2ccccc2[nH]1)c1cccc(Br)c1,14.4
16,O=C(NCc1nc2ccccc2[nH]1)C1=C[C@@H](c2ccccc2)C[C@@H](OCc2ccc(CO)cc2)O1,44.6
17,CC(=O)N(CCc1ccccc1)C1CC(=O)N(c2ccc(Br)cc2)C1=O (stereo not given),-12.2
18,O=C(Cn1cc(C(=O)C(=O)N2CCCC2)c2ccccc21)Nc1ccccc1,-5.78

row,SMILES,inhibition [%]
1,CC(=O)c1ccc(N2CCN(C(=O)CCCn3c(=O)[nH]c4ccc(Br)cc4c3=O)CC2)cc1,68.1
2,O=C(Cn1cc(C(=O)C(=O)N2CCOCC2)c2ccccc21)NCc1ccccc1,-0.16
3,O=C(CN1CCSC1=NCc1ccccc1)c1ccc(Cl)c(Cl)c1,-1.95
4,CN1CC(=O)N2C(c3cccc([N+](=O)[O-])c3)c3[nH]c4ccccc4c3C[C@H]2C1=O (stereo not given in full),57.7
5,O=C(NCCc1nc2ccccc2[nH]1)c1ccc(Cl)cc1,20.1
6,CC(C)(C)[C@@H]1C=C(C(=O)NCc2nc3ccccc3[nH]2)O[C@H](OCc2ccc(CO)cc2)C1,30.8
7,CCC(=O)c1cn(CC(=O)Nc2cccc(C(F)(F)F)c2)c2ccccc12,-3.8
8,Brc1cnc2nc(SCc3nc4ccccc4[nH]3)[nH]c2c1,23.7
9,CC(=O)c1cn(CC(=O)Nc2cccc(C(F)(F)F)c2)c2ccccc12,20.1
10,CCc1ccc2c(c1)c1nnc(SCC(=O)Nc3ccc4c(c3)OCO4)nc1n2C,-1.63
11,CN(Cc1cc(Cl)cc(Cl)c1)[C@H]1C[C@H]2c3[nH]c4ccccc4c3CCN2C(=O)[C@H]1CO,95.1
12,COc1ccccc1NS(=O)(=O)c1cccc(NC(=O)Nc2ccccc2)c1,57
13,Clc1ccc(-c2nnc(SCc3nc4ccccc4[nH]3)o2)c(Cl)c1,75.3
14,O=C(NCc1nc2ccccc2[nH]1)C1=C[C@H](c2csc3ccccc23)C[C@H](OCCCCO)O1,71.1
15,O=C(CC(=O)Nc1cccc(Cl)c1)NN=Cc1ccccc1,28.2
16,O=C(C(=O)N1CCOCC1)c1cn(CC(=O)N2CCCc3ccccc32)c2ccccc12,-6
17,COc1ccc(CCN(C(=S)Nc2ccccc2)C2CC(=O)N(c3ccc(Cl)cc3)C2=O)cc1 (stereo not given),92.7
